# Source: PubChem BioAssay (Tox21)
# Values joined by “and” are separate entries in the source; they are usually repeats but may differ in a detail not shown here. Equal values may be shown once. Results filed as inconclusive are left out. A call without a number means that no potency is given here. Values without a mark were called inactive. Active and inactive are the calls of the source. Calls come from the whole dose curve; as a rule, active = well fitted curve in the direction sought with a large enough effect in the repeat runs; inconclusive = weak or mixed curves; inactive = no such curve, though single readings can be large; an effect the other way counts as inactive or inconclusive.
# Experiments:
# [1] = A CellTox Green Cytotoxicity Assay to monitor cytotoxicity in HepG2 cells - 32 hour (AID 1224883); note: nearly all actives have a fitted effect of over 50% in size; note: potency is the fitted concentration of half-maximal effect
# Summary of the method: (§1)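 Fluorescent DNA-binding dye, 600 HepG2 cells/well, 5 h preincubation then compound in DMSO; same plates read at 0–40 h, 37 C.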
# [2] = A CellTox Green Cytotoxicity Assay to monitor cytotoxicity in HEK293 cells - 8 hour (AID 1224884); note: nearly all actives have a fitted effect of over 35% in size; note: potency is the fitted concentration of half-maximal effect
# Summary of the method: (§2)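 Homogeneous no-lysis format: HEK293 cell suspension mixed with CellTox Green reagent, seeded, incubated 5 h at 37 C/5% CO2, then dosed by pintool with compound in DMSO.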
# [3] = qHTS RealTime-Glo MT Cell Viability Assay in HepG2 cells - 16 hour (AID 1224885); note: nearly all actives have a fitted effect of over 50% in size; note: potency is the fitted concentration of half-maximal effect
# Summary of the method: (§3)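 HepG2 cells were seeded at 600 cells/well together with NanoLuc luciferase and a cell-permeant prosubstrate, preincubated 5 h at 37 C/5% CO2, then pin-dosed with compounds in DMSO. Nonlytic luminescence from viable cells was read at each time point.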
# [4] = qHTS RealTime-Glo MT Cell Viability Assay in HEK293 cells - 24 hour (AID 1224886); note: nearly all actives have a fitted effect of over 50% in size; note: potency is the fitted concentration of half-maximal effect; for activity change, negative = cytotoxicity: top concentration of the series differs between compounds
# Summary of the method: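 HEK293 cells were seeded at 600 cells/well together with NanoLuc luciferase and cell-permeant prosubstrate, preincubated 5 h at 37 C/5% CO2, then given compound in DMSO by pintool. Luminescence from viable-cell prosubstrate reduction was read repeatedly over 40 h.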
# [5] = qHTS RealTime-Glo MT Cell Viability Assay in HEK293 cells - 8 hour (AID 1224887); note: nearly all actives have a fitted effect of over 50% in size; note: potency is the fitted concentration of half-maximal effect; for activity change, negative = cytotoxicity: top concentration of the series differs between compounds
# Summary of the method: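 Measured as luminescence from the same continuously cultured HEK293 wells at successive time points (0, 8, 16, 24, 32, 40 h) after compound addition. Reagent present from seeding; dosing at 5 h; incubation 37 C.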
# [6] = A CellTox Green Cytotoxicity Assay to monitor cytotoxicity in HEK293 cells - 16 hour (AID 1224888); note: nearly all actives have a fitted effect of over 35% in size; note: potency is the fitted concentration of half-maximal effect
# Summary of the method: as §2
# [7] = qHTS RealTime-Glo MT Cell Viability Assay in HepG2 cells - 0 hour (AID 1224889); note: nearly all actives have a fitted effect of over 50% in size
# Summary of the method: as §3
# [8] = qHTS assay to identify small molecule antagonists of the estrogen receptor alpha (ER-alpha) signaling pathway using the BG1 cell line in the presence of 0.1 nM 17-beta-estradiol - cell viability counter screen (AID 1259241); note: nearly all actives have a fitted effect of over 40% in size
# Summary of the method: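 Cells were plated and left 24 hr, compounds in DMSO were pinned in, 17beta-estradiol was added to 0.1 nM final, and after 22 hr CellTiter-Fluor reagent was added for 30 min before fluorescence was read.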
# [9] = qHTS assay to identify small molecule antagonists of the androgen receptor (AR) signaling pathway using the MDA cell line in the presence of 0.5 nM R1881 - cell viability counter screen (AID 1259242); note: nearly all actives have a fitted effect of over 45% in size; note: potency is the fitted concentration of half-maximal effect
# Summary of the method: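 Human breast carcinoma MDA-kb2 cells, cultured without CO2, receive compounds alongside 0.5 nM (final) R1881 agonist. After 16 hr at 37C, viability is taken as live-cell protease signal.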
# [10] = A CellTox Green Cytotoxicity Assay to monitor cytotoxicity in HepG2 cells - 8 hour (AID 1224890); note: nearly all actives have a fitted effect of over 45% in size; note: potency is the fitted concentration of half-maximal effect
# Summary of the method: as §1
structure (smiles),measurement,setting,value
CN(C)CCN1CCOCC1,Potency,[1],inactive
same,Potency,[2],inactive
same,Potency,[3],inactive
same,Potency,[4],inactive
same,Potency,[5],inactive
same,Potency,[6],inactive
same,Potency,[7],inactive
same,Potency,[8],inactive
same,Potency,[9],inactive
C[Si](C)(C)Cl,Potency,[1],inactive
same,Potency,[2],inactive
same,Potency,[3],inactive
same,Potency,[4],inactive
same,Potency,[5],inactive
same,Potency,[6],inactive
same,Potency,[7],inactive
same,Potency,[10],inactive
same,Potency,[8],inactive
same,Potency,[9],inactive
CCC(=O)CC(C)CC (stereo not drawn),cytotoxicity increase,[1],8.4% [at 0.29 µM]
same,cytotoxicity increase,[2],19.1% [at 0.29 µM]
same,"activity change, negative = cytotoxic",[3],0.759% [at 0.29 µM]
same,"activity change, negative = cytotoxicity",[4],-3.03% [at 0.29 µM]
same,"activity change, negative = cytotoxicity",[5],3.45% [at 0.29 µM]
same,activity change,[6],"10.7% [at 0.29 µM, stronger effect = higher value]"
same,"activity change, negative = cytotoxicity",[7],5.37% [at 0.29 µM]
same,cytotoxicity increase,[10],2.33% [at 0.29 µM]
same,"activity change, negative = cytotoxicity",[8],-17.1% [at 0.349 µM]
same,"viability change, negative = cytotoxic",[9],2.57% [at 0.349 µM]
COC(=O)CC#N,Potency,[1],inactive
same,Potency,[2],inactive
same,Potency,[3],inactive
same,Potency,[4],inactive
same,Potency,[5],inactive
same,Potency,[6],inactive
same,Potency,[7],inactive
same,Potency,[10],inactive
same,Potency,[8],inactive
same,Potency,[9],inactive
CCCCCCCCCCCCCC[n+]1ccccc1,Potency,[1],11 µM (active)
same,Potency,[2],54.9 µM (active)
same,Potency,[3],21.9 µM (active)
same,Potency,[4],6.16 µM (active)
same,Potency,[5],54.9 µM (active)
same,Potency,[6],54.9 µM (active)
same,Potency,[7],inactive
same,Potency,[10],49 µM (active)
same,Potency,[9],24.3 µM (active)
COCC(=O)O[C@]1(CCN(C)CCCc2nc3ccccc3[nH]2)CCc2cc(F)ccc2[C@@H]1C(C)C,Potency,[1],10.7 µM (active)
same,Potency,[2],inactive
same,Potency,[3],19 µM (active)
same,Potency,[4],6.01 µM (active)
same,Potency,[5],6.74 µM (active)
same,Potency,[6],23.9 µM (active)
same,Potency,[7],inactive
same,Potency,[10],23.9 µM (active)
same,Potency,[8],inactive
same,Potency,[9],21.1 µM (active)
O=S(=O)(O)c1cc(S(=O)(=O)O)c2ccc3c(S(=O)(=O)O)cc(S(=O)(=O)O)c4ccc1c2c43,cytotoxicity increase,[1],-9.89% [at 15.8 µM]
same,cytotoxicity increase,[2],-7.26% [at 15.8 µM]
same,"activity change, negative = cytotoxic",[3],2.01% [at 15.8 µM]
same,"activity change, negative = cytotoxicity",[4],1.56% [at 15.8 µM]
same,"activity change, negative = cytotoxicity",[5],-2.93% [at 15.8 µM]
same,activity change,[6],"-3.56% [at 15.8 µM, stronger effect = higher value]"
same,"activity change, negative = cytotoxicity",[7],4.18% [at 15.8 µM]
same,cytotoxicity increase,[10],7.21% [at 15.8 µM]
same,"activity change, negative = cytotoxicity",[8],-2.07% [at 19 µM]
same,"viability change, negative = cytotoxic",[9],-1.34% [at 19 µM]
Cc1cccc(N(C)C)c1,Potency,[1],inactive
same,Potency,[2],inactive
same,Potency,[3],inactive
same,Potency,[4],inactive
same,Potency,[5],inactive
same,Potency,[6],inactive
same,Potency,[7],inactive
same,Potency,[10],inactive
same,Potency,[8],inactive
same,Potency,[9],inactive
CCCCCCCCCCCCOC(=O)c1cc(O)c(O)c(O)c1,Potency,[1],48.8 µM (active) and 54.9 µM (active)
same,Potency,[2],54.7 µM (active)
same,Potency,[3],48.8 µM (active) and 49 µM (active)
same,Potency,[4],4.35 µM (active) and 3.89 µM (active)
same,Potency,[5],7.73 µM (active) and 6.17 µM (active)
same,Potency,[6],54.7 µM (active) and 43.6 µM (active)
same,Potency,[7],inactive
same,Potency,[10],48.8 µM (active) and 21.9 µM (active)
same,Potency,[9],60.9 µM (active)
[O]=[Zr],Potency,[1],inactive
same,Potency,[2],inactive
same,Potency,[3],inactive
same,Potency,[4],inactive
same,Potency,[5],inactive
same,Potency,[6],inactive
same,Potency,[7],inactive
same,Potency,[8],inactive
same,Potency,[9],inactive
NC(=O)c1ccccc1N,Potency,[1],inactive
same,Potency,[2],inactive
same,Potency,[3],inactive
same,Potency,[4],inactive
same,Potency,[5],inactive
same,Potency,[6],inactive
same,Potency,[7],inactive
same,Potency,[10],inactive
same,Potency,[8],inactive
same,Potency,[9],inactive
OCCCCl,Potency,[1],inactive
same,Potency,[2],inactive
same,Potency,[3],inactive
same,Potency,[4],inactive
same,Potency,[5],inactive
same,Potency,[6],inactive
same,Potency,[7],inactive
same,Potency,[10],inactive
same,Potency,[8],inactive
same,Potency,[9],inactive
COc1nccnc1CC(C)C,Potency,[1],inactive
same,Potency,[2],inactive
same,Potency,[3],inactive
same,Potency,[4],inactive
same,Potency,[5],inactive
same,Potency,[6],inactive
same,Potency,[7],inactive
same,Potency,[10],inactive
same,Potency,[8],inactive
same,Potency,[9],inactive
OCCN1CN(CCO)CN(CCO)C1,Potency,[1],inactive
same,Potency,[2],inactive
same,Potency,[3],inactive
same,Potency,[4],inactive
same,Potency,[5],inactive
same,Potency,[6],inactive
same,Potency,[7],inactive
same,Potency,[10],inactive
same,Potency,[8],inactive
same,Potency,[9],inactive
CCCN(CCc1cccs1)[C@H]1CCc2c(O)cccc2C1,Potency,[1],23.9 µM (active)
same,Potency,[2],inactive
same,Potency,[3],inactive
same,Potency,[4],7.56 µM (active)
same,Potency,[5],15.1 µM (active)
same,Potency,[7],inactive
same,Potency,[8],inactive
same,Potency,[9],inactive
Cc1cccc(Br)c1,Potency,[1],inactive
same,Potency,[2],inactive
same,Potency,[3],inactive
same,Potency,[4],inactive
same,Potency,[5],inactive
same,Potency,[6],inactive
same,Potency,[10],inactive
same,Potency,[8],inactive
same,Potency,[9],inactive
C=CCCCCCCC=C,Potency,[1],inactive
same,Potency,[2],inactive
same,Potency,[3],inactive
same,Potency,[4],inactive
same,Potency,[5],inactive
same,Potency,[6],inactive
same,Potency,[7],inactive
same,Potency,[8],inactive
same,Potency,[9],inactive
CO[Si](CCCNCCNCCN)(OC)OC,Potency,[1],inactive
same,Potency,[2],inactive
same,Potency,[3],inactive
same,Potency,[4],inactive
same,Potency,[6],inactive
same,Potency,[7],inactive
same,Potency,[10],inactive
same,Potency,[8],inactive
same,Potency,[9],inactive
OCCCc1cccnc1,Potency,[1],inactive
same,Potency,[2],inactive
same,Potency,[3],inactive
same,Potency,[4],inactive
same,Potency,[5],inactive
same,Potency,[6],inactive
same,Potency,[7],inactive
same,Potency,[8],inactive
same,Potency,[9],inactive
CCc1c(Br)c(Br)c(Br)c(Br)c1Br,Potency,[1],inactive
same,Potency,[2],inactive
same,Potency,[3],inactive
same,Potency,[4],inactive
same,Potency,[5],inactive
same,Potency,[7],inactive
same,Potency,[10],inactive
same,Potency,[8],inactive
same,Potency,[9],inactive
CCCCCCCCCC(=O)N(C)C,Potency,[1],inactive
same,Potency,[2],inactive
same,Potency,[3],inactive
same,Potency,[4],inactive
same,Potency,[5],inactive
same,Potency,[7],inactive
same,Potency,[10],inactive
same,Potency,[8],inactive
same,Potency,[9],inactive
CCN(CC)CCOc1ccc(C(O)(Cc2ccc(Cl)cc2)c2ccc(C)cc2)cc1 (stereo not drawn),Potency,[1],15.1 µM (active)
same,Potency,[2],inactive
same,Potency,[3],23.9 µM (active)
same,Potency,[4],19 µM (active)
same,Potency,[5],21.3 µM (active)
same,Potency,[8],inactive
CCC1CCCCC1,Potency,[1],inactive
same,Potency,[2],inactive
same,Potency,[3],inactive
same,Potency,[4],inactive
same,Potency,[6],inactive
same,Potency,[7],inactive
same,Potency,[10],inactive
same,Potency,[8],inactive
same,Potency,[9],inactive
